From ChEMBL document CHEMBL1961873, “Compounds: GSK PKIS; Assays: Nanosyn kinase panel” (2012) come the findings set out here.

Test [1] deals with Serine/threonine-protein kinase MARK2 (Homo sapiens) (UniProt Q7KZI7). The settings on record: at 1 µM.
Test [2] has as its target PAS domain-containing serine/threonine-protein kinase (Homo sapiens) (UniProt Q96RG2). The settings on record: at 0.1 µM.
The target is the same in test [3]. The settings on record: at 1 µM.
Test [4] concerns the target Phosphorylase b kinase gamma catalytic chain, skeletal muscle/heart isoform (Homo sapiens) (UniProt Q16816). Conditions: at 0.1 µM.
For test [5] the target is unchanged. Conditions: at 1 µM.
The target in test [6] is T1, Phosphorylase b kinase gamma catalytic chain, liver/testis isoform (Homo sapiens) (UniProt P15735).
T1 sequence (whole entry): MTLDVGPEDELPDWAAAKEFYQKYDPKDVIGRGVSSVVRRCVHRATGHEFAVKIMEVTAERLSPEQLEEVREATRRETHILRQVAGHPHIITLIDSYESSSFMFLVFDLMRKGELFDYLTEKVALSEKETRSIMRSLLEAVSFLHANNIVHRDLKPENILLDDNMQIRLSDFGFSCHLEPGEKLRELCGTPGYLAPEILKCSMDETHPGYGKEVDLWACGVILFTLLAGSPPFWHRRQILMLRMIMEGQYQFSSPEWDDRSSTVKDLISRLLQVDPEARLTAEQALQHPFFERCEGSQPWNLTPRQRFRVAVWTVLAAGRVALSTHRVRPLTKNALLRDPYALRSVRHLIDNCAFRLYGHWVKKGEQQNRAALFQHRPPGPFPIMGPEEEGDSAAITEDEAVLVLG
The settings on record: at 0.1 µM.

Test [7] concerns the target T1, Phosphorylase b kinase gamma catalytic chain, liver/testis isoform (Homo sapiens). The settings on record: at 1 µM.
In test [8] the target is Serine/threonine-protein kinase pim-1 (Homo sapiens) (UniProt P11309). The settings on record: at 0.1 µM.
The target is the same in test [9]. The settings on record: at 1 µM.
Test [10] concerns the target Serine/threonine-protein kinase pim-2 (Homo sapiens) (UniProt Q9P1W9). Conditions: at 0.1 µM.
The target is the same in test [11]. The settings on record: at 1 µM.
Test [12] concerns the target Serine/threonine-protein kinase pim-3 (Homo sapiens) (UniProt Q86V86). The settings on record: at 1 µM.
The target of test [13] is T2, MAP kinase-activated protein kinase 5 (Homo sapiens) (UniProt Q8IW41).
T2 sequence (whole entry): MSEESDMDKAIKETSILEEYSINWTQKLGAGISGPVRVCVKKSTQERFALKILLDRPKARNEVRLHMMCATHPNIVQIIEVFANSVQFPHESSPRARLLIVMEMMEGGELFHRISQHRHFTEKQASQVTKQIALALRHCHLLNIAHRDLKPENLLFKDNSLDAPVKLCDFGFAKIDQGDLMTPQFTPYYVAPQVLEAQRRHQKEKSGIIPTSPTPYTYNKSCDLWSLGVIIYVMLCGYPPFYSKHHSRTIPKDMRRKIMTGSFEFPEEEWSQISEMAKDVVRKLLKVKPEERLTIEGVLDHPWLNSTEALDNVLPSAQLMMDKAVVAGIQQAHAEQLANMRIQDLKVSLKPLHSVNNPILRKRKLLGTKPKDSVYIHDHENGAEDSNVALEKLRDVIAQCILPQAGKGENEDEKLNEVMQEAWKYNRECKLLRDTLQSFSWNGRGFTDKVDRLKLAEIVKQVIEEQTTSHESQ
Conditions: at 0.1 µM.

Test [14] has as its target T2, MAP kinase-activated protein kinase 5 (Homo sapiens). The settings on record: at 1 µM.
Test [15] addresses Serine/threonine-protein kinase SIK1 (Homo sapiens) (UniProt P57059). The settings on record: at 0.1 µM.
For test [16] the target is unchanged. The settings on record: at 1 µM.
Test [17] addresses Serine/threonine-protein kinase SIK2 (Homo sapiens) (UniProt Q9H0K1). Conditions: at 0.1 µM.
Test [18] shares this target. The settings on record: at 1 µM.
The target in test [19] is T3, Serine/threonine-protein kinase TBK1 (Homo sapiens) (UniProt Q9UHD2).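 Further: values are the mean TBK1 inhibition, taken from the GSK PKIS screening data.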
T3 sequence (whole entry): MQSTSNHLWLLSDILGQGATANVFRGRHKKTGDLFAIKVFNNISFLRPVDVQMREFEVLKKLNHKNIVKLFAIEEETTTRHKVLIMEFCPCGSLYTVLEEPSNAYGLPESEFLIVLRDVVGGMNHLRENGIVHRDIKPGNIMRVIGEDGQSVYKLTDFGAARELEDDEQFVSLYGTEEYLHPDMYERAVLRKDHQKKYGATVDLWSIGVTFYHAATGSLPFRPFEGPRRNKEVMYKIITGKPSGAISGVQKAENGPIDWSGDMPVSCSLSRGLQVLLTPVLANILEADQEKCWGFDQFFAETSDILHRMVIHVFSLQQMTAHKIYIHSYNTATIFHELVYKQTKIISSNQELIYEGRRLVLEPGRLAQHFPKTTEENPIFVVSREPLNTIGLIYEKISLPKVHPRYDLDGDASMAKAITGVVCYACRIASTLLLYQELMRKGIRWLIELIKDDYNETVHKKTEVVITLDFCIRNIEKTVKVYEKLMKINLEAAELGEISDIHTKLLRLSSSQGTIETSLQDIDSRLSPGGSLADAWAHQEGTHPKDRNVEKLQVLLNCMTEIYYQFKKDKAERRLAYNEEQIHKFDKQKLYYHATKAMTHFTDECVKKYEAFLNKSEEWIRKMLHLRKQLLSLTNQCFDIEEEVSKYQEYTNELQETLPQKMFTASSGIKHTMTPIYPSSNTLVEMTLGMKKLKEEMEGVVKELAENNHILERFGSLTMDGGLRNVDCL
Conditions: at 0.1 µM.

Test [20] addresses Serine/threonine-protein kinase pim-3 (Homo sapiens) (UniProt Q86V86). Conditions: at 0.1 µM.

Serine/threonine-protein kinase SIK2 (Homo sapiens), sequence (Q9H0K1 whole entry, looked up): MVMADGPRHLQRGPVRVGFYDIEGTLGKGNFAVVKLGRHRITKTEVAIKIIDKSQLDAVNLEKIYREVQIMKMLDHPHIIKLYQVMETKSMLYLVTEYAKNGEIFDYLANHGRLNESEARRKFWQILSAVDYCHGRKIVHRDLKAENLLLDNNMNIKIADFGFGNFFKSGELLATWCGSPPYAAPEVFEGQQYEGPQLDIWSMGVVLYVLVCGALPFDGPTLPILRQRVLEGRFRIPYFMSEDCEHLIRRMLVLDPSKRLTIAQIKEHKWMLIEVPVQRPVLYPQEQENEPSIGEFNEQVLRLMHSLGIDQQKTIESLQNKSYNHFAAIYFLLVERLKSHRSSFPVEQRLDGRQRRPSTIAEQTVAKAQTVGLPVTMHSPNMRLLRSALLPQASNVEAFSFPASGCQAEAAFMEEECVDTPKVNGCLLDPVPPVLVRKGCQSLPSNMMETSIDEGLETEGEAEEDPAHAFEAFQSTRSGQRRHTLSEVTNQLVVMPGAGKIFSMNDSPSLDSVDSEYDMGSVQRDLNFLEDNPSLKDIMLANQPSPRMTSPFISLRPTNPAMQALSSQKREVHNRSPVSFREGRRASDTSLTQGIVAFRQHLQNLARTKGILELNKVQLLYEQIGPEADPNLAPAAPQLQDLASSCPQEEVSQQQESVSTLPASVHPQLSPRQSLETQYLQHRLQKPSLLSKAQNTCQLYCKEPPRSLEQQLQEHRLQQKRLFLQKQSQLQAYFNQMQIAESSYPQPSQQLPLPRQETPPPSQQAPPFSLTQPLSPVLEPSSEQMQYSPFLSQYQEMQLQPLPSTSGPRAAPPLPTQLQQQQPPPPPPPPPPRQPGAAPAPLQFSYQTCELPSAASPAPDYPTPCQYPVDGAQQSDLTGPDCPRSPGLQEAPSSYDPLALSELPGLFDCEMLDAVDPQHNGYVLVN
Serine/threonine-protein kinase pim-1 (Homo sapiens), sequence (P11309 whole entry, looked up): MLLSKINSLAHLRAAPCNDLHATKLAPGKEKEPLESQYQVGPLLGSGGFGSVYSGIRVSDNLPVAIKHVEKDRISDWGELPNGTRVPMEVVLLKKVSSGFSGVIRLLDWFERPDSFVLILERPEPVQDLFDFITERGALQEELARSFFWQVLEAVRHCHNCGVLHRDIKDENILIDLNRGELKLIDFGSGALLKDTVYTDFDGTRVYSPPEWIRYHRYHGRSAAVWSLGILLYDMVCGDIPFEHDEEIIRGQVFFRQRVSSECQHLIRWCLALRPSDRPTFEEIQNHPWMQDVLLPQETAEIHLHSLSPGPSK
Phosphorylase b kinase gamma catalytic chain, skeletal muscle/heart isoform (Homo sapiens), sequence (Q16816 whole entry, looked up, canonical isoform): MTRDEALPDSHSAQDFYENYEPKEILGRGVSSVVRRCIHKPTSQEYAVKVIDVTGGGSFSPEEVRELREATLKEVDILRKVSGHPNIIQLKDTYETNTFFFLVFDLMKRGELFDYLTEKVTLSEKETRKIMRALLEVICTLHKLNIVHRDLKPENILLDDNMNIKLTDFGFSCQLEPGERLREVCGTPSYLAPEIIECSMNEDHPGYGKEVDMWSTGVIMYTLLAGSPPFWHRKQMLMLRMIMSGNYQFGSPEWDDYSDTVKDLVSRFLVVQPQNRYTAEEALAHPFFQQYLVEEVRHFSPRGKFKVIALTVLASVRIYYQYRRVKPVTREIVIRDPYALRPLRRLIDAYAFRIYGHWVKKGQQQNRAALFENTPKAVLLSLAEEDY
Serine/threonine-protein kinase SIK1 (Homo sapiens), sequence (P57059 whole entry): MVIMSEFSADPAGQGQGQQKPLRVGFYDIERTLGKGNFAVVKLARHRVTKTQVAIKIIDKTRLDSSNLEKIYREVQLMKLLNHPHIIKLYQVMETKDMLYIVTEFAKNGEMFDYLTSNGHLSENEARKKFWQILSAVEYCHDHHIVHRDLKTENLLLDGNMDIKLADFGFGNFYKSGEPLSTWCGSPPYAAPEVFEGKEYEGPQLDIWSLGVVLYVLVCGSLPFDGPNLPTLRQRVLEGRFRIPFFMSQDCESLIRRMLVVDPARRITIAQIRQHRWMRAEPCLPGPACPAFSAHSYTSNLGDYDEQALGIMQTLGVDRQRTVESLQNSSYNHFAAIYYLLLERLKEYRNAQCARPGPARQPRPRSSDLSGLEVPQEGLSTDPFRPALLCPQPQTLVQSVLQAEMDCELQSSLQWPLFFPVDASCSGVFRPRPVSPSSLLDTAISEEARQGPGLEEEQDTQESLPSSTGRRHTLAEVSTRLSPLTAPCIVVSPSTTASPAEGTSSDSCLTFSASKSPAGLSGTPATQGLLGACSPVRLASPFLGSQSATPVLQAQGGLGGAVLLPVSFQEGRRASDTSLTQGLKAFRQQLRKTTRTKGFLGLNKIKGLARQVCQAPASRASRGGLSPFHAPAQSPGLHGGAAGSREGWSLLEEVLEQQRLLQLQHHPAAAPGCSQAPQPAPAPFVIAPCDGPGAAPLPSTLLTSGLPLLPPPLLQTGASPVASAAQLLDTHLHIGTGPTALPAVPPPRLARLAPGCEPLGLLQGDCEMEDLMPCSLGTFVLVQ
Serine/threonine-protein kinase MARK2 (Homo sapiens), sequence (Q7KZI7 whole entry, the tested form may be a part): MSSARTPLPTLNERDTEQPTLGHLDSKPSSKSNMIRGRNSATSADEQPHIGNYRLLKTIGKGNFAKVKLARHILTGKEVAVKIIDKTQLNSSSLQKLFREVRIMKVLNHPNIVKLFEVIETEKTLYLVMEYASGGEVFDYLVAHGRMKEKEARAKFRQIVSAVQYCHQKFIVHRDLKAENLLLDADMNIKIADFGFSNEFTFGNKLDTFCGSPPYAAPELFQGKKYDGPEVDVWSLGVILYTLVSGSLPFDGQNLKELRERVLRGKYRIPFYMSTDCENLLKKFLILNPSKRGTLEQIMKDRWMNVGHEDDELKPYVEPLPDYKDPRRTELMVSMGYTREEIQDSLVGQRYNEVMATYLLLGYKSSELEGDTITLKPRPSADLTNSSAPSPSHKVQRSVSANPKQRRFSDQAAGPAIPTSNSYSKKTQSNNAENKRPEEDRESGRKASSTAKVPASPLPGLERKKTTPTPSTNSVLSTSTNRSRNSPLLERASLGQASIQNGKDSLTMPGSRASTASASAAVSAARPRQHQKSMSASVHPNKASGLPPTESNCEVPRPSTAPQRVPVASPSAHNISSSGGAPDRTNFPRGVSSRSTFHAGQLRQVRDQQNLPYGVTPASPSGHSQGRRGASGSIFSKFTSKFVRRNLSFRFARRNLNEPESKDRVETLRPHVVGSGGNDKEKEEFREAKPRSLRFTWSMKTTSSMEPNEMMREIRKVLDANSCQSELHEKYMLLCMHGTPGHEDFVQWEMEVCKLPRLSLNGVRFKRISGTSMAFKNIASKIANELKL
Serine/threonine-protein kinase pim-2 (Homo sapiens), sequence (Q9P1W9 whole entry, looked up): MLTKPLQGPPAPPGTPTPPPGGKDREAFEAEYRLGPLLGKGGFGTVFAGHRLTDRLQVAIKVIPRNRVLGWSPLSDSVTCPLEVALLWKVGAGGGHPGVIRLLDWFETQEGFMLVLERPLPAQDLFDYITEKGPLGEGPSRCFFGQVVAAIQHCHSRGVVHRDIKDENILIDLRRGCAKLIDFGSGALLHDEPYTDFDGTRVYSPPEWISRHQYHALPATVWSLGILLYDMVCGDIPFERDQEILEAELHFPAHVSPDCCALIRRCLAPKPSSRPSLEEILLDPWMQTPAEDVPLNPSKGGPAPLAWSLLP

With `CN(C)c1cc2c(Nc3ccc4nc(Cc5ccccc5)[nH]c4c3)ncnc2cn1`, the inhibition in test [1] was 1.13%; in test [2], 0.02%; in test [3], -2.17%; in test [4], 7.34%; in test [5] it was 13.4%; in [6] it was 5.65%. Also, the inhibition in [7] is 5.19%; in [8], 1.36%; in test [9] it was 3.18%; in test [10] it was -0.82%; in test [11], 0.97%; in test [12], 2.51%. Moreover, the inhibition in test [13] was 1.83%; in test [14], 2.12%; in [15] it was 5.71%; in test [16] it was 10.2%; in test [17] it was 8.08%; in test [18], 7.99%. The inhibition in [19] was 2.69%.

Regarding `N#Cc1c(NC(=O)c2cccc3ccccc23)sc2c1CCCC2`, the inhibition was 1.22% in [1]; -0.47% in test [2]; -1.11% in [3]; 8.32% in test [4]; 5.08% in test [5]; 2.74% in [6]. For the same compound, the inhibition is 1.46% in [7]; 0.51% in [8]; 0.27% in [9]; -0.34% in test [10]; -0.27% in test [11]; -0.51% in test [20]. Besides, the inhibition in [12] was -1.85%; in [13], 0.72%; in [14], 0.28%; in test [15], 7.26%; in test [16] it was 9.67%; in test [17] it was 2.47%. Besides, the results for the inhibition in test [18] and in test [19] were 12.4% and 0.12%, respectively.

Regarding `O=C1NC(=O)C(c2cccc(Cl)c2)=C1Nc1ccc(O)c(Cl)c1`, the inhibition in test [1] was determined as 16.3%; in [2], 1.02%; in test [3], 0.49%; in [4] it was 2.04%; in test [5] it was 6.07%; in test [6] it was 1.35%. Further, the inhibition is -1.03% in test [7]; 1.35% in [8]; 3.87% in test [9]; 0.87% in test [10]; 1.76% in test [11]; -0.02% in test [20]. Moreover, the inhibition in [12] is 0.87%; in [13], -0.23%; in test [14], -0.79%; in test [15] it was -4.1%; in [16], 9.22%; in test [17] it was -3.06%. Also, the inhibition in [18] turned out to be 19.8%; in [19], 3.62%.

Consider `COc1cc2ncn(-c3cc(OCc4ccccc4Cl)c(C(N)=O)s3)c2cc1OC`, for which the inhibition in test [1] was 6.01%; in test [2], -0.4%; in test [3], -0.88%; in [4] it was 3.72%; in test [5], 5.84%; in [6] it was -0.8%. Also, the inhibition in [7] is 1.21%; in [8] it was 0.77%; in test [9], 2.71%; in test [10], 1.11%; in [11], 4.79%; in test [20], 1.01%. For the same compound, the inhibition in test [12] was 8.63%; in test [13], -0.46%; in [14], 0.67%; in test [15], -2.01%; in test [16], 28%; in [17] it was 2.69%. Further, the inhibition worked out at 26.6% in test [18] and 3.64% in [19].

For the compound `COc1ccc2cc(-c3c(-c4ccncc4)nc(-c4ccc([S+](C)[O-])cc4)n3C)ccc2c1` (configuration not stated), the inhibition was 2.02% in test [1]; 0.01% in [2]; -1.68% in [3]; 2.27% in [4]; 4.08% in [6]; 1.1% in [7]. Also, the inhibition in test [8] is -0.22%; in test [9], 0.54%; in test [10] it was -0.02%; in test [11] it was 0.99%; in test [20], -1.77%; in test [12], -3.85%. Further, the inhibition in test [13] was 0.94%; in [14], -0.4%; in test [15] it was 2.62%; in test [16] it was 1.89%; in test [17] it was 0.52%; in test [18] it was 5.27%. Besides, the inhibition in test [19] is -2.09%.

For the compound `CS(=O)(=O)CCNCc1nc(-c2ccc3ncnc(Nc4ccc(F)c(Cl)c4)c3c2)cs1`, the inhibition amounted to 0.61% in [1]; 1% in test [2]; 0.68% in test [3]; 1.09% in test [4]; 4.69% in [5]; 3.04% in test [6]. Besides, the inhibition was 3.64% in [7]; 1.43% in [8]; 9.19% in test [9]; -0.24% in test [10]; -0.01% in test [11]; 0.66% in test [20]. Besides, the inhibition in test [12] is 6.45%; in [13], 0.35%; in [14], 1.43%; in [15], 8.44%; in test [16], 8.78%; in test [17], 3.22%. Besides, the inhibition was 2.57% in test [18] and 1.85% in test [19].

Take `CS(=O)(=O)Nc1ccc(N/C=C2\C(=O)Nc3ccccc32)cc1`: the inhibition in [1] was 15.6%; in [2], 0.59%; in test [3], 0.59%; in test [4], 4.32%; in test [5] it was 31.5%; in test [6] it was -3.81%. For the same compound, the inhibition was 5.2% in test [7]; 0.18% in test [8]; 0.04% in [9]; -0.01% in test [10]; 0.67% in test [11]; 0.5% in [20]. In addition, the inhibition in test [12] was 2.02%; in test [13], -0.78%; in test [14], -0.07%; in test [16], 2.58%; in [17], 4.05%; in [18], -6.11%. The inhibition in [19] came to 0.52%.

As a reminder, the inhibition is the relative decrease from the control value, in per cent.
